Giardia killer: Small Molecules that selectively kill Giardia lamblia: qHTS. Giardia lamblia trophozoite viability. activity change, % at 7.66 µM, hits read low. hit rate 0.15% among 340,000; in the data active means activity change below about -80%; inconclusive means between about -30% and that limit;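 further: parasites exposed to compound for two days anaerobically before the ATP read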
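Giardia trophozoites, 100 cells per well, were exposed to compounds for 48 hrs at 37 deg C under anaerobic conditions; viability was then read as ATP content by bioluminescence after 15-30 min at room temperature.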
IL1B secr inh: qHTS for Inhibitors of Inflammasome Signaling: IL-1-beta AlphaLISA Primary Screen | THP-1 LPS/ATP IL-1B secretion, AlphaLISA, 16 h; stronger effect = lower value | activity change, % at 57.5 µM | hit rate 4.7% among 360,000; in the data active means activity change below about -50%; inconclusive means mostly about -30% to -49%
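Secreted IL-1B measured by AlphaLISA bead assay after 16 h compound exposure of THP-1 cells; compounds (final up to 57.5 uM) added 1 h before LPS (250 ng/mL) and ATP (1.25 mM) stimulation; lower signal means less secretion.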
DT40 TDP1 no CPT: qHTS for Inhibitors of human tyrosyl-DNA phosphodiesterase 1 (TDP1): qHTS in cells in absence of CPT | AID 686978, 2013 | DT40 Tdp1-/- hTDP1 cells, no CPT, ATP luminescence, 48 h | Potency, µM (series often up to 46.2 µM), inactives show at the highest dose activity change, negative = growth inhibition, most hits filed as inhibitors | hit rate 15% among 420,000; further: potency means the concentration at half of the fitted maximal effect; nearly all actives have a fitted effect of over 55% in size
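A cellular qHTS used chicken DT40 cells lacking endogenous Tdp1 but carrying stably transfected human TDP1. Compounds were applied without camptothecin, and cell growth kinetics were judged by ATP-dependent luminescence after ≥48 hr.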
TDP1 cell CPT: qHTS for Inhibitors of human tyrosyl-DNA phosphodiesterase 1 (TDP1): qHTS in cells in presence of CPT. chicken DT40 Tdp1-/-;hTDP1 cells + 20 nM CPT, ATP luminescence, 48 h. Potency, µM (series often up to 46.2 µM), without a hit: top-dose activity change, negative = growth inhibition, actives largely listed as inhibitors. hit rate 12% among 420,000. AID 686979, 2013; further: potency means the concentration at half of the fitted maximal effect; nearly all actives have a fitted effect of over 55% in size
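Cell growth measured by CellTiter-Glo luminescence after a minimum 48 h, 37 C compound exposure with 20 nM CPT in Tdp1-knockout DT40 cells stably expressing hTDP1, seeded 400/well; qHTS titration format.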
TDP1 inh: qHTS Assay for Inhibitors of Tyrosyl-DNA Phosphodiesterase (TDP1); Tyrosyl-DNA phosphodiesterase 1 (Homo sapiens), Q9NUW8; recombinant TDP1, AlphaScreen DNA substrate cleavage; Potency, µM (titrated, usually from 130 µM), for inactives: at the highest dose activity change, negative = inhibition, most hits filed as inhibitors; hit rate 0.28% among 350,000; further: potency means the concentration at half of the fitted maximal effect; nearly all actives have a fitted effect of over 40% in size
Target sequence (Q9NUW8 whole entry, looked up): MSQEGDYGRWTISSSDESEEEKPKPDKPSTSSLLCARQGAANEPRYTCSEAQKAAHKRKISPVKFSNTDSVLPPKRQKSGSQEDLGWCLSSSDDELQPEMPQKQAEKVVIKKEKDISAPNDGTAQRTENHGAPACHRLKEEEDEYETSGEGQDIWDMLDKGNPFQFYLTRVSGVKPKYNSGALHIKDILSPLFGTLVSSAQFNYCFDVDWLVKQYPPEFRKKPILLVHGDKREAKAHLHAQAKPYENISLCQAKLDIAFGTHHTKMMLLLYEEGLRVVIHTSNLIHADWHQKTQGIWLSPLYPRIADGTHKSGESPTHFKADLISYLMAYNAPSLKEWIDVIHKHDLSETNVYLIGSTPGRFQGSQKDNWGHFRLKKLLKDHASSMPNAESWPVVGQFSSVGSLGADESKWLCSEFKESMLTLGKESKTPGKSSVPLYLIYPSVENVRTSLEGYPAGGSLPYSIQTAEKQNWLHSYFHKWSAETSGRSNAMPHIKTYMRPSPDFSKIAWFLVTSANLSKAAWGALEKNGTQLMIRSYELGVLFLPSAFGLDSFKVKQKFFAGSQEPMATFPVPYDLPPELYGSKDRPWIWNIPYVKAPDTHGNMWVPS
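E. coli-derived human Tdp1, 1 nM final. Cpd preinc 15 min RT; substrate 15 nM final, 5 min RT; AS bead mix 10 ug/ml final, 10 min RT. Signal loss = tyrosine-FITC cleavage. No-enzyme wells = max signal.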
ELG1 DNA repair: qHTS screen for small molecules that inhibit ELG1-dependent DNA repair in human embryonic kidney (HEK293T) cells expressing luciferase-tagged ELG1; HEK293T ELG1-luciferase reporter, luminescence, 16 h; DNA damage induced by 5-fluorouridine; Potency, µM (top dose mostly 46.1 µM), without a hit: top-dose activity change, negative = inhibition, hits mostly inhibitors; hit rate 2.3% among 330,000; AID 504467, 2011; further: potency means the concentration at half of the fitted maximal effect; nearly all actives have a fitted effect of over 55% in size
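5-Fluorouridine DNA damage + compound/DMSO, 2,000 cells/well, 16 h, 37 °C/5% CO2. ONE-Glo, 30 min RT, luminescence. Readout = decrease in reporter signal.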
The depositor's hits bear a star; i = inactive; ? = inconclusive; / = not tested or not shown; [ ] = another dose, or the depositor's remark. Rows were chosen to be rich in hits. Some 19% of all compounds tested hit in one or more screens of this group. Unless noted, the call rests on the fitted dose curve; in most records, active means well fitted curve in the direction sought with a large enough effect; inconclusive means small, poorly fitted or top-dose-only effect, or another doubt; inactive means no such curve, though single readings can be large; an effect the other way counts as inactive or inconclusive. On the % scale 0 is the no-effect control and ±100 the full control effect.

SMILES	Giardia killer	IL1B secr inh	DT40 TDP1 no CPT	TDP1 cell CPT	TDP1 inh	ELG1 DNA repair
O=C1CN2NC(=S)N(c3ccccc3)C2=CN1c1ccc(Cl)cc1	3	-4	4%	-8%	-2%	-5%
COc1ccccc1N(C)S(=O)(=O)c1ccc(C(=O)Nc2nc(C)cs2)cc1	8	-17	0.65µM*	1.5µM*	5%	13µM*
O=C(Cn1ccc(C(F)(F)F)n1)N=Nc1c(O)[nH]c2ccccc12	0	-3	-20%	6%	/	5%
Cc1cc(NC(=O)c2c(F)cccc2F)n(-c2nc3ccccc3[nH]2)n1	-3	?	11µM*	?	10%	?
CCOC(=O)c1c(S(=O)(=O)N2CCCC(C(=O)Nc3ccc(OCC)cc3)C2)c(C)n(C)c1C (stereo not given)	/	/	?	-26%	8%	/
Cn1cc(S(=O)(=O)N2CCCC(C(=O)O)C2)cn1 (stereo not given)	-29	22	-2%	?	-5%	1%
Cc1ccc(C)c(N2CCN(C(=O)C3CCN(C(=O)c4cc5sccc5n4C)CC3)CC2)c1	/	/	8.2µM*	9.2µM*	4%	/
C#CC[N+](CC)(CC)CC#Cc1cccc(Cl)c1	27	-4	?	?	-1%	-3%
CC(=O)NC(CCS(C)(=O)=O)C(=O)Nc1cc(Cl)ccc1Cl (stereo not given)	-22	12	1%	-7%	0%	13%
Cc1cccc(C)c1NC(=S)NCCc1ccc(O)c(O)c1	-6	12	13µM*	16µM*	0%	?
CN(C)CCCN(C(=O)c1ccco1)c1nc(-c2ccc(Cl)cc2)cs1	-13	-54*	?	?	/	6%
COc1cccc(-c2cc(C(=O)N3N=C(C)CC3(O)C(F)F)c3ccccc3n2)c1 (stereo not given)	10	-2	-10%	-2%	7%	18%
O=C(COc1ccccc1C(=O)N/N=C\c1ccc(O)c(O)c1)N/N=C/c1ccc(O)c(O)c1	-9	6	?	16µM*	-7%	0%
CC(C)CCn1c(Sc2nc3ccccc3o2)nc2c1c(=O)[nH]c(=O)n2C	9	-105*	16µM*	18µM*	5%	5%
COc1ccc(C(=O)/C=C/C(=O)N(Cc2ccccc2OC)C(C(=O)NC2CCCCC2)c2ccncc2)c(O)c1 (stereo not given)	-15	-78*	21µM*	?	2%	21µM*
Nc1nc2c(ncn2[C@H]2C[C@H](O)[C@@H](CO)O2)c(=O)[nH]1	-27	0	2.1µM*	4.6µM*	0%	8%
Cc1nn2c(-c3cccnc3)ccnc2c1-c1ccccc1	13	-11	23µM*	?	0%	12%
Cn1c(C2=C(O)CN(c3ccccc3)C2=N)nc2ccccc21	-19	62	-5%	2%	7%	?
COCCCn1c(SCC(=O)Nc2ccc(F)cc2)nc2c(sc3ccccc32)c1=O	/	/	5.8µM*	15µM*	4%	/
CCOCC(=O)Nc1cc(C)on1	-6	-15	17%	-4%	0%	13%
COc1cccc(N2CCN(c3ccc(S(=O)(=O)N4CCN(C)CC4)cc3[N+](=O)[O-])CC2)c1	5	-5	?	?	10%	?
Nn1c(COc2ccc(Cl)cc2)nc2ccccc2c1=O	-8	-11	?	?	-1%	?
O=C(Cc1ccc(Br)cc1)NCc1ccccc1	19	33	2.1µM*	2.9µM*	/	?

Bioassay records (PubChem)
